TEAD-YAP block = TEAD-YAP interaction inhibition; HEK-TIYL cells, TEAD-Gal4/YAP UAS-luciferase luminescence; inhibition, % at 9.12 µM; actives 1.4% (n = 640,000); in the data active means inhibition above about 32%;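 further: 0% = median of test compound wells and 100% = reference inhibitor wells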
GPR151 ag = activates the human receptor GPR151; Q8TDV0; PathHunter beta-arrestin GPR151 cells, luminescence; activation, % at 11.2 µM; actives 1% (n = 650,000); AID 1508602; in the data active means activation above about 4.9%;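 further: 0% = median of compound wells and 100% = cells with positive control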
FBW7 act = human FBW7 E3 ligase activation, primary screen; Q969H0; normalized activity (activation), % at 26.1 µM; actives 0.13% (n = 650,000); AID 1259310; AlphaScreen FBW7–phospho-cyclin E peptide binding, activator screen; in the data active means normalized activity above about 1.9%;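 further: purified mutant Fbw7 with reduced substrate affinity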
MITF inh = inhibitors of human MITF; O75030; AlphaScreen MITF homodimerization, bead proximity signal; inhibition, % at 2.6 µM; actives 0.91% (n = 650,000); AID 1259374; in the data active means inhibition above about 50%;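 further: 0% = vehicle wells with protein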
Target sequence (O75030 whole entry, looked up): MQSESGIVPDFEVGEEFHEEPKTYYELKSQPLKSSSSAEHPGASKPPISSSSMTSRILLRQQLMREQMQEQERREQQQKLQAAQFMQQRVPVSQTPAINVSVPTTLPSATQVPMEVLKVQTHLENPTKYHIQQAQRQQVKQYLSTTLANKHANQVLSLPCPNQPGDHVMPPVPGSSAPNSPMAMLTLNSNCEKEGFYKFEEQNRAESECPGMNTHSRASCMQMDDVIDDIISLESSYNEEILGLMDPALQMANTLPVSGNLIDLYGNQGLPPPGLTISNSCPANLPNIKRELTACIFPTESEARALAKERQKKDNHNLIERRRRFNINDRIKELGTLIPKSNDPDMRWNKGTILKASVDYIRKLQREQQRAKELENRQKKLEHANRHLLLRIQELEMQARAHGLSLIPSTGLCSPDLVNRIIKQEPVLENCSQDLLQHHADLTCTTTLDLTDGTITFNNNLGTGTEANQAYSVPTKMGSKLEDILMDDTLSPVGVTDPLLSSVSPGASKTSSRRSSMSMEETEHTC
Starred values were filed as active, the others as inactive; . = no result given; ! = not active in a repeat. The list is not random: actives were taken first. Their share in the collection is about 3.5%.

SMILES | TEAD-YAP block | GPR151 ag | FBW7 act | MITF inh
CN1CCN(C2=CC(=[N+]3CCCC3)CC(C)(C)C2)CC1 | -4.8 | 0.6 | 0.1 | 9.6
CCOC(=O)c1cnc2c(Cl)cccc2c1Cl | 3.5 | -0.7 | -0.1 | -7.7
CCCCNc1ncnc2sc(C)cc12 | 36.9* | -0.2 | 0.2 | 1.1
CN1CCN(CCOCCOc2ccccc2Br)CC1 | -0.6 | -0.9 | -0.1 | 29.6
O=C(CCl)N1CCN(S(=O)(=O)c2ccccc2)CC1 | 34.5* | -0.4 | 0.0 | 11.4
COc1ccc(CCn2c(C)cc(C(=O)CCl)c2C)cc1 | 40.3* | 0.8 | 0.3 | 16.3
CCOC(=O)c1c(NC(=O)/C=C\C(=O)O)sc2c1CCC(CC)C2 (stereo not given) | 43.3* | -0.8 | 0.1 | -8.1
COc1cc(/C=N/NC(=O)COc2ccc(C)cc2C)ccc1O | -7.5 | -0.4 | 1.9* | -13.5
CCOC(=O)N1CCN(C(=O)C(C)c2ccc([N+](=O)[O-])cc2)CC1 (stereo not given) | -1.4 | 2.8 | -0.2 | 2.9
CCOc1cc(OCC)cc(C(=O)Nc2ccc3oc(-c4cccnc4)nc3c2)c1 | -15.1 | 0.9 | -0.2 | 5.7
COc1ccc(C(=O)/C=C\Nc2cccc(C(=O)O)c2)cc1 | 40.7* | -6.4 | 0.1 | 1.1
OC(COc1ccc(-c2ccccc2)cc1)CN1CCCC1 (stereo not given) | 5.2 | -0.7 | -0.4 | 1.6
CCCCCCNC(=O)c1ccc(Nc2cccc(Cl)c2)c(NC(C)=O)c1 | -0.5 | 0.8 | 0.0 | 11.1
CC(C)(C)c1ccc(NC(=O)c2scc3c2CCCC3)cc1 | 32.8* | -0.2 | 0.0 | -17.3
FC(F)(F)c1ccc(Cn2cnc3c(NCc4nc5ccccc5[nH]4)nc(Nc4ccccc4)nc32)cc1 | 40.7* | 2.9 | 0.1 | 5.2
C=CCn1c(=O)c2ccccc2n2c(SCC(=O)Nc3ccc(F)c(Cl)c3)nnc12 | 5.5 | -0.5 | 0.4 | 14.6
Cc1cc(C)c2oc(-c3ccc(N)cc3O)nc2c1 | 36.8* | -1.3 | -0.1 | 2.5
Cc1ccc(NC(=O)CCCCCC2NC(=O)NC2C)cc1 (stereo not given) | -10.7 | 0.8 | -1.2 | 98.5*
Cc1ccc(/C=N/NC(=O)COc2ccccc2C)cc1 | 49.6* | -1.1 | 0.1 | -3.5
Cc1ccc(-c2nnc(Cc3ccc([N+](=O)[O-])cc3)o2)cc1 | 60.9* | -0.6 | 0.3 | 21.9
N#C/C(=C\c1ccc(OCC(=O)NCC2CCCO2)cc1)C(=O)NCc1ccccc1 (stereo not given) | 6.6 | 0.8 | -0.2 | -21.6
COc1ccc(C(=O)/C=C\Nc2cccc(F)c2)cc1 | 34.6* | -2.6 | 0.0 | 13.8
O=C1CCCN1CCCNc1nc(Nc2cnccn2)nc2c1ncn2C1CCCCC1 | 34.9* | -2.1 | -0.1 | 5.8
Cc1cc(C(=O)NC(C)C2CCCO2)ccc1[N+](=O)[O-] (stereo not given) | 0.0 | 3.1 | -0.4 | 4.0
CCCCCn1c(SCC(=O)C(C)(C)C)nc2cc(C(=O)NCc3cccc(Cl)c3)ccc2c1=O | -5.5 | -0.7 | -0.1 | -9.6
SMILES | TEAD-YAP block | GPR151 ag | FBW7 act | MITF inh
O=[N+]([O-])c1c(N2CCCC2)cc(Cl)c2nonc12 | 32.9* | -1.8 | -0.1 | -1.6
O=S(=O)(O)CCc1cc[n+](CC(O)CCl)cc1 (stereo not given) | 16.8 | -1.3 | 2.4* | 4.2
CC(C)Oc1ccc(C(=O)Nc2nnc(-c3ccccn3)o2)cc1 | 35.9* | -7.4 | -0.1 | 7.0
CCC(O)CNC(=O)c1sc2ncnc(N(C)CCc3ccccn3)c2c1C (stereo not given) | 3.7 | 1.1 | 0.0 | 3.6
O=C(NCc1ccccc1)/C(=C\C=C\c1ccccc1)NC(=O)c1ccc([N+](=O)[O-])cc1 | 55.6* | -1.0 | -0.1 | 4.1
COC(=O)C(C)N(C(=O)c1cc([N+](=O)[O-])ccc1O)c1c(C)cccc1C (stereo not given) | -7.9 | 0.4 | -0.1 | -9.3
Cc1c(C(=O)NC2CCCCC2)sc2ncn(CC(=O)N3CCCCC3C)c(=O)c12 (stereo not given) | -0.4 | 0.4 | 2.0* | 22.4
COc1ccc(-c2cc(COC(=O)c3cc4ccccc4o3)no2)cc1 | 4.2 | 1.6 | 0.1 | 13.9
C/C(=N\NC(N)=O)c1ccc(O)c(O)c1O | 4.6 | 3.4 | -0.3 | 85.9*
COc1cc(C2CC(=O)NC3=C2C(=O)CC(c2ccc(OC)c(OC)c2)C3)ccc1O (stereo not given) | 9.9 | -0.6 | 0.7 | 16.8
COc1ccccc1NC(=S)N/N=C/c1ccc2c(c1)OCCO2 | 60.6* | -1.4 | 0.3 | -11.3
Cc1ccc([N+](=O)[O-])cc1S(=O)(=O)Nc1cc(SCC(=O)O)c(O)c2ccccc12 | -3.4 | -0.3 | -0.5 | 65.3*
O=C(Nc1nc2c(s1)CCCC2)c1cc(F)c(F)c(F)c1F | 47.8* | 3.4 | 0.0 | 0.8
Cc1cc(C)cc(Nc2ncnc3c2c(-c2ccccc2)cn3-c2ccccc2)c1 | 1.7 | 0.1 | -0.1 | -2.1
Nc1sc2ccccc2[n+]1CC(=O)c1ccccc1 | 74.7* | -8.7 | 2.4* | 24.6
COc1ccccc1CNc1cc(C)ccc1OC | -2.0 | 0.4 | 0.0 | 61.8*
COc1cc2c(cc1OC)CN(Cc1cc(OC)c3c(c1)OCO3)CC2 | 1.6 | 0.3 | -0.2 | 23.7
C[C@@H]1CC[C@H]2C(=O)O[C@@H](C)CN2[C@H]1c1ccc(Br)cc1 | . | -0.3 | 0.1 | 13.8
NC(=O)C(=O)N/N=C/c1cccc(O)c1O | -6.7 | 0.6 | -1.1 | 56.3*
O=C1N[C@H](Cc2ccc(O)cc2)C(=O)N2CCN(CC3CCCCC3)C[C@H]12 | 3.3 | -0.2 | -0.2 | -11.6
COc1ccc(/C=C2/SC(=Nc3ccccc3)NC2=O)cc1OC | 0.8 | 0.6 | -0.1 | 7.2
CC(=O)N(C)C1=C(N2CCOCC2)C(=O)c2ccccc2C1=O | 83.8* | -2.3 | 0.3 | 0.7
COc1cc(OC)cc(C(=O)N2CCN(Cc3c[nH]c4ccccc34)CC2)c1 | 6.6 | -0.6 | 0.2 | 16.3
O=C1c2ccc([N+](=O)[O-])cc2C(=O)N1c1ccc(I)cc1 | 3.9 | -1.2 | 2.2* | 6.7
CC(=O)CSc1ccc(-c2nc3cc(C)c(C)cc3[nH]2)cn1 | 81.4* | -1.3 | -0.2 | -4.9
SMILES | TEAD-YAP block | GPR151 ag | FBW7 act | MITF inh
CC[n+]1c(/C=C2\Sc3ccccc3N2CCO)ccc2cc(C)ccc21 | 53.5* | 0.7 | -0.2 | 9.9
N#CC1=C(N)OC2=C(C(=O)CC(c3ccccc3)C2)C1c1ccc([N+](=O)[O-])s1 (stereo not given) | 7.9 | 1.0 | 0.3 | 8.5
O=C1C=C(Nc2ccc(Cl)cc2)CC(c2ccccc2)C1 (stereo not given) | 32.8* | -0.4 | 0.1 | 12.0
Cc1ccc(S(=O)(=O)NC2(C(F)(F)F)NC(=O)N(c3ccc(Cl)cc3)C2=O)cc1 (stereo not given) | -5.2 | -0.2 | 0.0 | -1.1
COc1ccc(CN2CCN(C(=O)c3cccc(OC)c3)CC2)cc1 | 5.9 | 0.7 | 0.1 | 26.7
CCc1c(C)sc(NC(=O)C(CC)c2ccccc2)c1C(N)=O (stereo not given) | 11.0 | -1.4 | -0.1 | 3.2
CCOC(=O)CSC1=C(C#N)C(c2ccc(C)o2)CC(=O)N1 (stereo not given) | 59.9* | 1.0 | 0.0 | 6.1
O=C(O)c1cc2c3c(c1)C1C=CCC1CN3CC1CC=CC21 (stereo not given) | 12.2 | 0.7 | 0.0 | 75.9*

Screening results (PubChem)
